Several values for one entry are separate records, joined by “and”; a condition that tells them apart may be missing. Equal entries are not always repeated. Inconclusive results are not listed. Where a call stands in place of a potency, no number is given. More than one record can exist for a structure, and the calls need not agree. Activity calls are given as the source filed them. Calls come from the whole dose curve; as a rule, active = well fitted activation curve with a large enough effect in the repeat runs; inconclusive = weak or mixed curves; inactive = flat fitted curve, though single readings scatter.
Experiment: A CellTox Green Cytotoxicity Assay to monitor cytotoxicity in HepG2 cells - 32 hour (AID 1224883); note: nearly all actives have a fitted effect of over 50% in size
Conditions: CellTox Green fluorescence; series mostly up to 76.8 µM
Description: National Center for Advancing Translational Sciences [NCATS]
NIH Chemical Genomics Center [NCGC]
U.S. Environmental Protection Agency [EPA]
National Institutes of Environmental Health Sciences [NIEHS]
National Toxicology Program [NTP]
Cell-based models are critical for drug discovery. Determining the natural cytotoxic effects resulting from test compounds is an essential research activity. A CellTox Green Cytotoxicity Assay to monitor cytotoxicity in real time of continues cell culture during 40 hours of the compound treatment was used to screen Tox21 10K library compounds in HepG2 cells. CellTox Green Cytotoxicity Assay is a nonlytic, homogeneous, biofluorescent method to measure cytotoxicity in cell culture after experimental manipulation. The assay system uses a proprietary asymmetric cyanine dye that is excluded from viable cells but preferentially stains the dead cell's DNA. […] Viable cells produce no appreciable increases in fluorescence. Therefore, the fluorescence signal produced by the binding interaction with dead cell DNA is proportional to cytotoxicity.
The mixture of HepG2 cell suspension and reagents were dispensed at 600cells/6 ul/well in 1536-well tissue culture treated black solid bottom plates using a Multidrop dispenser. After the assay plates were incubated at a 37 C/5% CO2 incubator for 5 hours, 23 nL of compounds dissolved in DMSO, positive and negative controls was transferred to the assay plate by a pintool work station. The plates were incubated at 37 C for 40 hours. The fluorescence intensity were measured at 0h, 8h, 16h, 24h, 32h and 40h time points using ViewLux plate reader during compound treatment.
Potency is the fitted concentration of half-maximal effect.

Row | Compound | Potency | cytotoxicity increase
1 | CCOC(=O)C(O)(c1ccc(Cl)cc1)c1ccc(Cl)cc1 | inactive and 43.6 µM (active) | –
2 | CCN(CC)C(=O)Cl | inactive | –
3 | c1ccc2c(c1)Sc1ccccc1N2CC1CN2CCC1CC2 (configuration not stated) | 21.3 µM (active) | –
4 | O=C(Nc1ccccc1-c1ccc(Cl)cc1)c1cccnc1Cl | 46.3 µM (active) | –
5 | O=C1C(I)=CC(=C(c2cc(I)c(O)c(I)c2)c2ccccc2C(=O)O)C=C1I | inactive | –
6 | C[C@]12CC[C@@H](O)C[C@@H]1CC[C@@H]1[C@@H]2CC[C@]2(C)C(=O)CC[C@@H]12 | inactive | –
7 | N#Cc1cc([N+](=O)[O-])ccc1N | inactive | –
8 | O=[N+]([O-])c1c(Cl)c(Cl)cc(Cl)c1Cl | 54.9 µM (active) | –
9 | COc1cc(OC)c(OC)cc1C=O | inactive | –
10 | O=C(c1ccccc1)C(Cl)Cl | inactive | –
11 | Cc1ccc2nc3sc(=O)sc3nc2c1 | – | -5.02% [at 15.8 µM] (inactive)
12 | Oc1c(I)cc(I)cc1I | inactive | –
13 | CC(c1ccccc1)(c1ccc(O)cc1)c1ccc(O)cc1 | 43.6 µM (active) | –
14 | Nc1ccc([N+](=O)[O-])cc1 | 43.6 µM (active) | –
15 | O=S(=O)(C(Cl)(Cl)Cl)C(Cl)(Cl)Cl | 24.5 µM (active) | –
16 | CO/C=C(/C(=O)OC)c1ccccc1Oc1cc(Oc2ccccc2C#N)ncn1 | inactive | –
17 | OCC(c1ccc(Cl)cc1)c1ccc(Cl)cc1 | 38.9 µM (active) | –
18 | Cc1ccc(N(SC(F)(Cl)Cl)S(=O)(=O)N(C)C)cc1 | 6.92 µM (active) | –
19 | OC(Cc1ccccc1Cl)(Cn1[nH]cnc1=S)C1(Cl)CC1 (configuration not stated) | inactive | –
20 | CNC(=O)Oc1cc(C)c(SC)c(C)c1 | inactive | –
21 | CN1CSC(=S)N(C)C1 | 10.9 µM (active) and 21.8 µM (active) | –
22 | COc1ccc(C(c2ccc(OC)cc2)C(Cl)(Cl)Cl)cc1 | inactive | –
